MARV entry inh = inhibitors of Marburg virus binding or entry into cells. Marburg virus pseudotype entry/binding inhibition, cell-based. Potency, µM (series often up to 49.2 µM), inactives show at the highest dose activity change, negative = inhibition, usual class: inhibitors. 6.5% of 18,000 active
LASV entry inh = Lassa virus entry inhibition | 4.1% of 18,000 active | Potency, µM (series often up to 49.2 µM), inactives show at the top dose activity change, negative = inhibition, most hits filed as inhibitors | Lassa virus pseudotyped entry inhibition, cell-based qHTS
An asterisk follows results filed as active; u = inconclusive; x = no result given; ! = not active in a repeat; [ ] = dose if it differs, or a comment. Only some compounds are listed: those with a hit (about 7.1% of all), similar ones and a draw of the others. Calls come from the whole dose curve; tested in HEK293 cells. % is set by controls: 0 for no effect and ±100 for the full control effect; potency is the fitted concentration of half-maximal effect.

SMILES	MARV entry inh	LASV entry inh
CCC(=O)O[C@H]1[C@H](O[C@@H]2[C@@H](C)[C@H](O[C@H]3C[C@@](C)(OC)[C@@H](O)[C@H](C)O3)[C@@H](C)C(=O)O[C@H](CC)[C@@](C)(O)[C@H](O)[C@@H](C)C(=O)[C@H](C)C[C@@]2(C)O)O[C@H](C)C[C@@H]1N(C)C	10µM*	25µM*
C[C@@]1(C(=O)O)NCCc2cc(O)c(O)cc21	8.9µM*	-17%
C=COCCN1C=C(C(=O)OCC)C(c2ccccc2)NC1=O (centres undefined)	10%[8.59 µM]	18%[8.59 µM]
CCOC(=O)CN1C(=O)[C@@]2(CC(C)=CC[C@@H](COc3ccccc3)O2)c2ccccc21	-20%[8.59 µM]	x
Oc1ccc([C@@H]2CNCCc3c2cc(O)c(O)c3Cl)cc1	11%	-14%
O[C@H]1C[C@H](c2ccccc2)N(Cc2cccs2)C[C@H]1n1cc(C2CC2)nn1	u	2%
Cn1cc(CNC2CCN(c3cccc(NC(=O)c4cccnc4)c3)CC2)cn1	-17%	-6%
CCn1c(-c2nonc2N)nc2c(C#CC(C)(C)O)ncc(OCC3CCNCC3)c21	1.8µM*	x
CC(C)c1nc(CN(C)C(=O)N[C@H](C(=O)N[C@@H](Cc2ccccc2)C[C@H](O)[C@H](Cc2ccccc2)NC(=O)OCc2cncs2)C(C)C)cs1	u	7.1µM*!
COc1ccc(NC(=O)OCCN2CCN(Cc3ccccc3)CCC2=O)cc1	22%	5%
O=C1C2=C(C(=O)c3ccccc31)[C@H]1O[C@](c3ccsc3)(Cc3c1ccc1ccccc31)O2	15%[8.59 µM]	3%[8.59 µM]
O=C(Nc1ccc(/C=C/c2ccc(NC(=O)c3cc(S(=O)(=O)O)c4cccnc4c3O)cc2S(=O)(=O)O)c(S(=O)(=O)O)c1)c1cc(S(=O)(=O)O)c2cccnc2c1O	3.5µM*	3%
CCCCCCCc1cc2ccccc2c2c(C(=O)OC)cc(C(=O)OC)n12	25%[8.59 µM]	-12%[8.59 µM]
COC[C@@H]1CCCN1[C@@H]1C[S+](=O)([O-])N[C@@H]1COCc1ccccc1	25%	-7%
CCCCCCCCNC(C)C(O)c1ccc(SC(C)C)cc1 (centres undefined)	u	11µM*
COC(=O)C1=C(C)N(Cc2ccccc2)C(=S)NC1c1ccccc1 (centres undefined)	6%[8.59 µM]	0%[8.59 µM]
COC(=O)[C@@H]1CC[C@H](C)[C@@H](c2ccc(C)cc2)N1C(=O)c1ccc(C=NOC[C@H]2O[C@H](c3ccccc3)C=C[C@H]2Oc2ccc(OC)cc2)cc1	-7%[8.59 µM]	-22%[8.59 µM]
COc1ccc(O[C@H]2C=C[C@@H](c3ccccc3)O[C@H]2COC(=O)CCC(C)=NO[C@H](C)c2cn([C@H](CO)Cc3ccccc3)nn2)cc1	-9%[8.59 µM]	-11%[8.59 µM]
O=C(C1CCCCC1)N1C[C@@H](O)[C@@H](n2cc(C3CC3)nn2)C[C@@H]1c1ccccc1	-11%	u
C=CC[C@@H]1C=C[C@@H](ON=C2[C@H]3CCn4c(=O)n(-c5ccccc5)c(=O)n4[C@@H]3[C@H](O)[C@@H]3O[C@H]23)[C@@H](CO)O1	-22%[8.59 µM]	-5%[8.59 µM]
CC[C@@H](C(=O)[C@@H](C)[C@@H](O)[C@H](C)CCc1ccc(C)c(O)c1C(=O)O)[C@H]1O[C@](CC)([C@H]2CC[C@](O)(CC)[C@H](C)O2)C[C@@H]1C	-78%	11µM*
COc1ccc(C[C@H]2NC[C@H](O)[C@H]2OC(C)=O)cc1	u	3.5e-05µM*
O=C(O[C@@H]1Cc2c(O)cc(O)cc2OC1c1ccc(O)c(O)c1)c1cc(O)c(O)c(O)c1 (some centres undefined)	13µM*	6%
COc1cccc2c1C1(CCCCC1)CC2NC(=O)C(F)(F)F (centres undefined)	-15%[8.59 µM]	-11%[8.59 µM]
C#C[C@]1(O)CC[C@H]2[C@@H]3CCC4=CC(=O)CCC4=C3C=C[C@@]21CC	7%	u
SMILES	MARV entry inh	LASV entry inh
CCOC(=O)[C@H](CCc1ccccc1)N[C@H]1CCc2ccccc2N(CC(=O)O)C1=O	14µM*!	4%
C[C@@H]1C[C@H]2CC(=O)N3[C@H](CC(=O)N2[C@H]1c1ccccc1)C[C@@H](C)[C@@H]3c1ccccc1	15%[8.59 µM]	6%[8.59 µM]
Cc1ccc(CN2[C@@H](C)[C@@H](C)Oc3c(Cl)cccc3[S+]2(=O)[O-])cc1	14%	-7%
CCCC[C@]12Cc3cc(C#N)ccc3[C@H](O1)c1c(cc(C)n(Cc3ccccc3)c1=O)O2	-23%[8.59 µM]	-8%[8.59 µM]
CN1CCN(C2=Nc3ccccc3Oc3ccc(Cl)cc32)CC1	u	-6%[17.8 µM]
C[C@H]1[C@H]2CC[C@H]3[C@@H]4CC=C5C[C@@H](N(C)C)CC[C@]5(C)[C@H]4CC[C@]23CN1C	3.2µM*	-26%
Cc1cccc(C)c1Nc1oc(-c2ccccc2)nc1C(C)(C)C	2%[8.59 µM]	17%[8.59 µM]
C[C@]12CCC3c4ccc(O)cc4CCC3[C@@H]1CCC2=O (some centres undefined)	15%[17.8 µM]	-17%[17.8 µM]
Nc1nc(Cl)nc2c1ncn2[C@@H]1O[C@H](CO)[C@@H](O)[C@@H]1F	2.5µM*	u
N#Cc1cc2c(OCC(O)CN3CCN(C(c4ccccc4)c4ccccc4)CC3)cccc2[nH]1 (centres undefined)	8.9µM*	16µM*
Cc1cc(=O)oc2cc(NC(=O)[C@H](CCCCN)NC(=O)[C@H](CC3CCCCC3)NC(=O)OCC3c4ccccc4-c4ccccc43)ccc12	10µM*	u
C[C@H](N)[C@H](O)c1cccc(O)c1	1%[17.8 µM]	-3%[17.8 µM]
CC(C)[C@@H](CO[Si](C)(C)C(C)(C)C)N1CC=CS1(=O)=O	13%	-27%
CN(C)CCC=C1c2ccccc2CCc2ccccc21	10µM*	u
CC#CC(=O)Nc1cc2c(Nc3ccc(F)c(Cl)c3)ncnc2cn1	-16%	-2%
C[C@@H]1O[C@H](O[C@H]2C[C@@H](O)[C@@]3(CO)[C@H]4[C@@H](O)C[C@]5(C)[C@@H](C6=CC(=O)OC6)CC[C@]5(O)[C@H]4CC[C@]3(O)C2)[C@@H](O)[C@H](O)[C@@H]1O	u	3.2µM*
CC[C@@]1([C@@H]2O[C@@H]([C@H]3O[C@@](O)(CO)[C@H](C)C[C@@H]3C)C[C@@H]2C)CC[C@@H]([C@]2(C)CCC3(C[C@H](O)[C@@H](C)[C@@H]([C@@H](C)[C@@H](OC)[C@H](C)C(=O)O)O3)O2)O1 (some centres undefined)	0.32µM*	0.56µM*
C=C[C@@H](C)[C@@H](OP1(=O)O[C@@H](C=C)C[C@H](C=C)O1)[C@H](C)CO[Si](C)(C)C(C)(C)C (some centres undefined)	u	5%
